ELG1 genotoxic – induces genotoxicity in HEK293T cells with luciferase-tagged ELG1; HEK293T ELG1-luciferase reporter, luminescence, 16 h; Potency, µM (series often up to 46 µM), for inactives: top-dose activity change, positive = activation, usual class: activators; actives 1.3% (n = 330,000); AID 504466; further: % of control where 0% means no effect; nearly all actives have a fitted effect of over 60% in size
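DMSO vehicle served as control against compound-treated ELG1-luciferase HEK293T cells; exposure lasted 16 hr at 37 °C and 5% CO2, followed by ONE-Glo luminescence detection after 30 min.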
SMN2 splice up – increases expression of the SMN2 splice variant. HEK293 SMN2-luciferase splicing reporter, luminescence, 30-36 h. Potency, µM (doses to about 46.1 µM), without a hit: top-dose activity change, positive = activation, hits mostly activators. actives 2.8% (n = 210,000); further: % of control where 0% means no effect; nearly all actives have a fitted effect of over 55% in size
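HEK293 cells carry an SMN2 minigene-luciferase reporter in which exon 7 inclusion puts luciferase in frame. Cells were seeded at 2000 cells/well, attached for 10-12 hours, then exposed to compounds for 30-36 hours at 37C before ONE-Glo luminescence.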
Rab9 promoter act – Rab9 promoter activation; Huh7 Rab9 promoter-luciferase reporter, luminescence, 24 h; Potency, µM (top dose mostly 9.22 µM), without a hit: at the highest dose activation, negative = inhibition, actives largely listed as activators; actives 2.8% (n = 320,000); AID 485297; further: % of control where 0% means no effect; nearly all actives have a fitted effect of over 60% in size
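Cell-based reporter: Huh7 stable for Rab9 promoter-driven luciferase, plated in reduced-serum medium with 10% FBS at 1500 cells/well, compound-treated 24 h at 37 °C, luminescence read after 10 min reagent.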
NPC1 prom act – activates the NPC1 promoter | Huh7 NPC1 promoter luciferase reporter, 24 h | Potency, µM (highest dose often 9.22 µM), without a hit: top-dose activation, hits mostly activators | actives 2.4% (n = 320,000); further: % of control where 0% means no effect; nearly all actives have a fitted effect of over 60% in size
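Luciferase expression driven by the NPC1 promoter was measured in stably transfected Huh7 cells after a 24 h compound incubation, using a luciferase reagent and a luminescence read.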
ELG1 repair inh – blocks ELG1-dependent DNA repair in HEK293T cells | Potency, µM (doses to about 46.1 µM), for inactives: at the top dose activity change, negative = inhibition, actives largely listed as inhibitors | AID 504467 | HEK293T ELG1-luciferase reporter, luminescence, 16 h; DNA damage induced by 5-fluorouridine | actives 2.3% (n = 330,000); further: on the % scale 0 is the no-effect control and ±100 the full control effect; nearly all actives have a fitted effect of over 55% in size
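In this reporter screen, reduction of luminescence relative to DMSO vehicle indicated activity. Compounds and 5-fluorouridine were added together to 2,000 cells per well, incubated for 16 hr at 37 °C, then developed with ONE-Glo.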
FLuc counter – firefly luciferase modulation, counter-screen for miR-21 project. P08659. purified FLuc, Km substrates, luminescence inhibition. Potency, µM (titrated, usually from 57.5 µM), without a hit: top-dose activity change, negative = inhibition, hits mostly inhibitors. actives 6.9% (n = 360,000);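 further: plate controls were vehicle for no effect and reference inhibitor for full effect; nearly all actives have a fitted effect of over 55% in size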
Target sequence (P08659 whole entry, looked up): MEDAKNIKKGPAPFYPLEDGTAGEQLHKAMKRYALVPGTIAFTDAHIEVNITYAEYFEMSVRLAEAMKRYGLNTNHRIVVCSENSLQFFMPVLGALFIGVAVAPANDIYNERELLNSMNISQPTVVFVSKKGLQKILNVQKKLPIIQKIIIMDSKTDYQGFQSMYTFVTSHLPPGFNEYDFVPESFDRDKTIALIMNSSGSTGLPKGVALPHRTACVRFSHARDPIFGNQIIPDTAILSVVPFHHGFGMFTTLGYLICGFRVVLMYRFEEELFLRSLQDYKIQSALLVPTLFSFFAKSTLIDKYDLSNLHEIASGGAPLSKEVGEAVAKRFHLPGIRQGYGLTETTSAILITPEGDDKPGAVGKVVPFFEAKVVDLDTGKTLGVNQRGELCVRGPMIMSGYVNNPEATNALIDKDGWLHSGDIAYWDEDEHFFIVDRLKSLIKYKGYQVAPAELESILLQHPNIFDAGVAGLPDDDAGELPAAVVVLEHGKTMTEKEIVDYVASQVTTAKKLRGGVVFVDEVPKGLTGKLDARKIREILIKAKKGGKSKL
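Purified P. pyralis luciferase (10nM final) with 10uM D-luciferin and 10uM ATP (Km levels) in 50mM Tris acetate pH 7.5, 10mM Mg acetate, 0.01% Tween-20, 0.05% BSA; qHTS 6-point titration, ~60 µM downward; luminescence read.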
Numbers without * were called inactive; ? = inconclusive; . = no result given; [ ] = dose if it differs, or a comment. Rows were chosen to be rich in hits. Some 9.2% of all compounds tested hit in one or more screens of this group. The call rests on the fitted dose curve; in most records, active means well fitted curve in the direction sought with a large enough effect; inconclusive means small, poorly fitted or top-dose-only effect, or another doubt; inactive means no such curve, though single readings can be large; an effect the other way counts as inactive or inconclusive. Potency means the concentration at half of the fitted maximal effect.

SMILES | ELG1 genotoxic | SMN2 splice up | Rab9 promoter act | NPC1 prom act | ELG1 repair inh | FLuc counter
Cc1ccc(C(=O)NCC(=O)OCC(=O)N(CC(C)C)c2c(N)n(Cc3ccccc3)c(=O)[nH]c2=O)cc1 | 8.5% | . | 0.3% | -2.4% | ? | -8.1%
COc1cc2c(cc1NC(=O)COC(=O)Cn1cnc3ccccc31)oc1ccccc12 | 23.1µM* | 23.6% | ? | 28.2% | ? | 19µM*
COc1ccc(OC)c(C(=O)COC(=O)c2ccccc2O)c1 | 15.1% | 5.4% | -0.6% | 24.1% | ? | 12µM*
CN(CCC#N)C(=O)COC(=O)c1ccc2[nH]c3c(c2c1)CCCC3 | -4.4% | ? | 9.2% | -1.4% | ? | ?
CCC(=O)OCn1nnc2ccccc2c1=O | 3.4% | -43.3% | -3.8% | 4.6% | -6.8% | 0.9%
COc1cc2c(cc1OC)-c1cc(Nc3ccc4c(c3)OCCO4)nc(=O)n1CC2 | ? | -0.1% | -9.5% | -0.9% | ? | 15.1µM*
CCN1CCN(C(=O)Nc2ccc(Cc3ccc(NC(=O)N4CCN(CC)CC4)cc3)cc2)CC1 | -5.2% | 7.3% | 10.7% | 0.9% | 15.2% | 13.5µM*
COc1cccc(-c2nc(=S)c3c(o2)CCCC3)c1 | ? | ? | ? | 2.6% | ? | 3.01µM*
Cc1ccc(NC(=O)CSc2nnc(C3CC3)n2N)cc1S(=O)(=O)N1CCOCC1 | -1.3% | -41.4% | -1.4% | 1.9% | -13.1% | -1.4%
O=C(CCCN1C(=O)/C(=C/c2cccs2)SC1=S)Nc1ccc(O)c(C(=O)O)c1 | 0.0% | . | -3.2% | -0.7% | 6.5% | ?
CN(Cc1cccs1)C(=O)c1ccc(Cl)c(S(=O)(=O)N2CCCCCC2)c1 | -5.0% | . | . | . | 20.6µM* | .
O=C(O/N=C(\c1ccccc1)c1ccccn1)c1ccc(Cl)c(Cl)c1 | -0.1% | -26.3% | -3.0% | -2.8% | 5.9% | 2.3%
Cc1ccc(NC(=O)CCC(=O)c2cccs2)cc1 | 8.9% | -23.5% | -3.4% | -0.5% | 12.5% | 10.7µM*
N/C(=N\OC(=O)c1cc(-c2ccccc2)nc2ccccc12)c1ccccn1 | -7.5% | . | 13.9% | 9.5% | 18.3µM* | 9.53µM*
N#C/C(=C(/O)CCl)c1nc(-c2ccccc2)cs1 | 14.0% | . | 17.0% | 2.1% | ? | ?
Cc1cc(C)c(C(CC(=O)c2cccs2)C(C#N)C#N)c(C)c1 (stereo unspecified) | 18.4µM* | ? | 3.55µM* | ? | ? | 12µM*
O=C(CNC(=O)c1cccs1)OCC(=O)c1ccc(Cl)cc1 | 0.4% | . | -5.1% | -3.0% | -9.1% | -7.2%
Cc1nc(N)sc1-c1csc(NCc2ccccc2)n1 | 1.6% | -19.3% | -6.4% | -6.5% | -17.5% | ?
Cc1nnc(N/N=C\c2ccc(-c3ccccc3[N+](=O)[O-])o2)n1N | 5.0% | 14.3% | 5.9% | 13.3% | ? | ?
O=c1cc(-c2ccccc2)oc2ccccc12 | 20.6µM* | ? | ? | ? | ? | ?
CC(Oc1ccccc1Cl)C(=O)Nc1ccccc1C(=O)N1CCOCC1 (stereo unspecified) | -3.9% | . | -5.3% | 2.7% | -1.2% | 0.3%
O=C(O)c1ccc2c(=O)n3c(nc2c1)/C(=C/c1cccc(Cl)c1Cl)CC3 | 4.9% | . | -5.8% | -5.4% | 1.2% | 0.1%
Cc1nc(N2CCCC2)c2c(C(=O)Nc3ccc(Br)cc3F)c(C)oc2n1 | . | . | . | . | . | -0.1%
CCc1ccc(C(=O)COC(=O)c2n[nH]c3ccccc23)cc1 | 18.1% | -12.5% | 0.891µM* | 1.78µM* | ? | 3.01µM*
O=C(Nc1nc(-c2ccccc2)ns1)c1ccc(Cl)cc1 | . | . | . | . | . | -6.4%
SMILES | ELG1 genotoxic | SMN2 splice up | Rab9 promoter act | NPC1 prom act | ELG1 repair inh | FLuc counter
Cc1ccc(Nc2nc(NCc3ccco3)c3ccccc3n2)cc1 | -16.3% | -75.8% | 0.2% | 5.5% | ? | 21.3µM*
CCOC(=O)c1ccc(NC(=O)CN2C(=O)CN(C(C)=O)C2=S)cc1 | 3.9% | . | 7.2% | 7.6% | -4.0% | -9.7%
COc1ccc(/C=C2\C(=O)N(Cc3ccc(F)cc3)CC(=O)N2Cc2ccccc2)cc1 | -3.8% | -27.4% | 3.4% | -4.3% | ? | -1.6%
COc1ccc(/C=C/c2cc(C(F)(F)F)on2)cc1 | 12.9% | . | -0.3% | 12.1% | ? | 6.01µM*
Cc1ccccc1Cn1c(C)c(CNCCCc2ccccc2)c(C(=O)O)c1C | . | -3.1% | . | . | . | -9.0%
COc1ccc(NC(=O)c2coc(=O)c3ccccc23)cc1OC | . | ? | . | . | . | 4.4%
COc1ccc2c(c1OC)C(=O)N(c1ccc(C)cc1)C2 | 18.3µM* | . | 0.708µM* | 1.12µM* | ? | 3.01µM*
O=C(CN1CCCC1c1cccs1)Nc1cccc(S(=O)(=O)N2CCCC2)c1 (stereo unspecified) | -4.7% | . | -7.3% | -3.2% | ? | 5.4%
CCCn1nc(C(=O)NCC2COc3ccccc3O2)c2ccccc2c1=O (stereo unspecified) | -2.6% | . | -0.1% | -1.5% | 20.6µM* | 2.0%
O=c1c2c3c(sc2nc2n1CCC2)CCCC3 | -0.2% | . | 1.6% | -5.3% | 21.4% | 1.4%
COc1ccc(NC(=O)CC2C(=O)N(c3ccc(F)cc3)C(=S)N2NC(=O)c2ccccc2)cc1 (stereo unspecified) | 1.6% | -13.2% | 2.8% | 0.0% | -7.6% | -6.4%
CC(=O)c1ccc2noc(-c3ccccc3)c2c1 | 3.2% | . | 0.1% | -3.6% | 9.2µM* | ?
O=C(C1CCC(=O)N(C2CCCC2)C1)N1CCN(c2ccccc2Cl)CC1 (stereo unspecified) | 0.6% | . | 10.7% | 4.8% | 3.7% | -4.6%
COc1cccc(C2=NN(S(C)(=O)=O)C(c3cccs3)C2)c1 (stereo unspecified) | 15.3% | . | 2.82µM* | 23.2% | ? | ?
Cn1cccc1/C=N/n1c(-c2ccccc2)n[nH]c1=S | -0.6% | -13.6% | 1.3% | 1.0% | 1.0% | -0.8%
COc1ccc2c(c1)-c1nc(NC(=O)c3cccs3)sc1CC2 | -0.9% | 3.5% | 20.2% | 3.0% | ? | 19µM*
COc1ccc(/C=C/c2noc(-c3ccccc3O)n2)cc1 | ? | 26.8% | 26.5% | ? | ? | 3.79µM*
O=C(c1sccc1Cl)N1CCN(Cc2ccc3c(c2)OCO3)CC1 | -9.2% | . | 4.8% | 1.1% | 20.6µM* | -4.2%
COC(=O)c1ccc(NC(=O)Nc2ccccc2F)cc1 | ? | 2.51µM* | 0.447µM* | 0.398µM* | ? | 2.13µM*

Compound activity as filed in PubChem BioAssay.
